hgDAF12 agonist: activates the H. glycines DAF-12 receptor ligand-binding domain; HEK293 GAL4-hgDAF12 UAS-luciferase reporter, agonist luminescence; normalized to butyrate control; activation, % at 6.8 µM; hit rate 1.8% among 370,000; AID 687014;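 active means activation above a cutoff set at the mean of all screened compounds plus 3 SD, cut at about 10% in these data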;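 further: 0% = DMSO wells and 100% = sodium butyrate wells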
ssDAF12 agonist: activates DAF-12 receptor from parasite S. stercoralis. HEK293 ssDAF-12/GRIP1 lit1-tk-luc reporter, luminescence; % of 3 µM dafachronic acid response. activation, % at 6.8 µM. hit rate 1% among 370,000. AID 652126;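 active means activation above the mean over all tested compounds plus 3 SD, cut at about 0.9% in these data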;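 further: 0% = DMSO-only wells and 100% = 3 µM delta7-dafachronic acid wells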
hcDAF12 agonist: activators of H. contortus DAF-12 nuclear receptor; hit rate 1.4% among 370,000; HEK293 hcDAF-12 lit1-tk-luc reporter, luminescence; 0% DMSO, 100% Δ7-dafachronic acid; AID 652067; activation, % at 6.8 µM;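 active means activation above the mean of all tested compounds plus 3 SD, cut at about 5.5% in these data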;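 further: 100% = response to 3 µM Δ7-dafachronic acid high control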
DAX1 inh-1: inhibitors of DAX1 repression of SF-1 activated StAR promoter; inhibition, % at 6.8 µM; hit rate 1.1% among 370,000; AID 652010; HEK293T StAR-luciferase reporter, SF-1/DAX-1 repression relief;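 active means inhibition above the mean over all tested compounds plus 3 SD, cut at about 3.6% in these data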;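 further: 0% = DAX-1 cells with DMSO and 100% = cells lacking DAX-1 with DMSO; higher inhibition means more luminescence from relief of DAX-1 repression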
DAX1 inh-2: NR0B1 (DAX1) inhibition | inhibition, % at 6.75 µM | P51843 | HEK293 Gal4-DAX1 luciferase reporter, luminescence | AID 504766 | hit rate 0.99% among 340,000;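 active means inhibition above the mean over all tested compounds plus 3 SD, cut at about 4.2% in these data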;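 further: 0% = DAX1-transfected cells with DMSO and 100% = empty-vector control cells with DMSO; inhibition shows as a rise in luminescence from relieved DAX1 repression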
Target sequence (P51843 207-470 limits assumed): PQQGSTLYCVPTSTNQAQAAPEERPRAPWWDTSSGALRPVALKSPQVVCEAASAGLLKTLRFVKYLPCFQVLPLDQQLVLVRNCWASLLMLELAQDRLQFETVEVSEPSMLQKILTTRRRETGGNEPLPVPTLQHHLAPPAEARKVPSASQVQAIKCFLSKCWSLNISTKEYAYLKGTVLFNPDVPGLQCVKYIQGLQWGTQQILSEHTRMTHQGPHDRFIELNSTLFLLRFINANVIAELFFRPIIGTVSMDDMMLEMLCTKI
Rev-erbA mod: Rev-erb alpha (human) modulation; AID 1259318; hit rate 0.79% among 370,000; activity, % at 10 µM; P20393; Rev-erbα–FITC-DNA binding, fluorescence polarization, 90 min;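 active means activity above about 14%, limit read from the data; passing the limit was not always enough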;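 further: 0% = DMSO wells with 35 nM protein and 100% = DMSO wells with 750 nM protein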
LXRb hcDAF ctr: activates human LXR-beta, counter-screen for hcDAF-12 agonists. shares compounds with hcDAF12 agonist. HEK293 Gal4-LXR tk-luc reporter, luminescence, 24 h; normalized: DMSO 0%, positive control 100%. activation, % at 6.8 µM. 3,400 tested, under 10 active;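 active means mean percent activation of the reporter above a cutoff set as the average over tested compounds plus their standard deviation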
hcDAF12 ag: confirmation of H. contortus DAF-12 agonists | hit rate 61% among 3,400 | AID 743032 | shares compounds with hcDAF12 agonist | activation, % at 6.8 µM | HEK293 hcDAF-12 lit1-tk-luc reporter, luminescence; % of Δ7-dafachronic acid response;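 active means mean activation across triplicate tests above the threshold derived from the earlier primary screen, cut at about 5.5% in these data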;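 further: 0% = DMSO only wells and 100% = 3 µM Δ7-dafachronic acid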
hgDAF12 ag: confirmation of H. glycines DAF-12 agonists; shares compounds with hgDAF12 agonist; HEK293 GAL4-hgDAF12 luciferase reporter, agonist mode; percent of butyrate response; activation, % at 6.8 µM; hit rate 80% among 3,300; AID 743050;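 active means mean activation over triplicate wells above the hit cutoff derived from the earlier primary screen, cut at about 11% in these data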;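 further: 0% = DMSO low control and 100% = 2 mM sodium butyrate high control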
LXRb DAF12 ctr: counter-screen for DAF-12 agonists: agonists of human LXR-beta. shares compounds with hgDAF12 agonist. HEK293 Gal4-LXR luciferase reporter, 24 h. activation, % at 6.8 µM. 3,300 tested, under 10 active. AID 743051;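 active means mean activation of the triplicate above a set limit carried over from the primary screen, none filed active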
An asterisk follows results filed as active. Shown are actives, neighbours in structure and some others; about 4.8% of the full set was active somewhere.

How did C/C(=N/NC(=O)c1ccncc1)c1ccc(NC(=O)c2ccccc2)cc1 do in these assays?
hgDAF12 agonist: 1; ssDAF12 agonist: -1; hcDAF12 agonist: -1; DAX1 inh-1: 0; DAX1 inh-2: -1; Rev-erbA mod: -1

How did COc1ccc2nc(NC(=O)c3cnccn3)sc2c1 do in these assays?
hgDAF12 agonist: 15*; ssDAF12 agonist: 1.1*; hcDAF12 agonist: 8.6*; DAX1 inh-1: 3.6*; DAX1 inh-2: 0; Rev-erbA mod: -1; LXRb hcDAF ctr: 1; hcDAF12 ag: 5; hgDAF12 ag: 15*; LXRb DAF12 ctr: 1

How did Cc1cc(N/C=C/C(=O)c2ccccc2)ccc1Br do in these assays?
hgDAF12 agonist: 14*; ssDAF12 agonist: 2.8*; hcDAF12 agonist: 9.8*; DAX1 inh-1: 3; DAX1 inh-2: 1; Rev-erbA mod: -1; LXRb hcDAF ctr: 2; hcDAF12 ag: 18*; hgDAF12 ag: 24*; LXRb DAF12 ctr: 1

Results for O=C(O)C(=O)/C(=C\c1ccsc1)c1ccc2ccccc2n1 ?
hgDAF12 agonist: 16*; ssDAF12 agonist: 3.2*; hcDAF12 agonist: 23*; DAX1 inh-1: 3; DAX1 inh-2: 2; Rev-erbA mod: 4; LXRb hcDAF ctr: 1; hcDAF12 ag: 14*; hgDAF12 ag: 20*; LXRb DAF12 ctr: 1

What do the screens show for `c1ccc(CSc2nnc(-c3cccs3)o2)cc1`?
hgDAF12 agonist: 9; ssDAF12 agonist: 0; hcDAF12 agonist: 2; DAX1 inh-1: 2; DAX1 inh-2: 3; Rev-erbA mod: -1

How did O=C(c1ccc([N+](=O)[O-])cc1)N1CCCC1 do in these assays?
hgDAF12 agonist: 1; ssDAF12 agonist: -1; hcDAF12 agonist: -1; DAX1 inh-1: -1; DAX1 inh-2: 0; Rev-erbA mod: 9

Results for COc1cccc(N/C=C/C(=O)c2ccc(C)cc2)c1 ?
hgDAF12 agonist: 14*; ssDAF12 agonist: 1.4*; hcDAF12 agonist: 8.1*; DAX1 inh-1: 3; DAX1 inh-2: 3; Rev-erbA mod: 0; LXRb hcDAF ctr: 2; hcDAF12 ag: 11*; hgDAF12 ag: 24*; LXRb DAF12 ctr: 1

How did c1ccc(CSc2nc3ccccc3[nH]2)cc1 do in these assays?
hgDAF12 agonist: 22*; ssDAF12 agonist: 1; hcDAF12 agonist: 8.6*; DAX1 inh-1: 3.8*; DAX1 inh-2: 3; Rev-erbA mod: 7; LXRb hcDAF ctr: 1; hcDAF12 ag: 7.4*; hgDAF12 ag: 17*; LXRb DAF12 ctr: 1

What do the screens show for `O=C1CCC[C@H]2C[C@H](NCc3cccc(Cl)c3)CC[C@]23CCCN13`?
hgDAF12 agonist: -1; ssDAF12 agonist: -1; hcDAF12 agonist: 1; Rev-erbA mod: -2

How did COc1cccc(-c2cc(C(=O)Nc3cc(C)n(Cc4ccc(Cl)cc4)n3)no2)c1 do in these assays?
hgDAF12 agonist: -3; ssDAF12 agonist: -1; hcDAF12 agonist: -2; DAX1 inh-1: -1; DAX1 inh-2: 0; Rev-erbA mod: -5

How did COc1ccc(C(=O)CSc2nnc(-c3ccc(C)cc3)o2)cc1 do in these assays?
hgDAF12 agonist: 1; ssDAF12 agonist: -1; hcDAF12 agonist: 0; DAX1 inh-1: 0; DAX1 inh-2: 1; Rev-erbA mod: 1

Results for Cc1cc(N2CCNC[C@@H]2C)ccc1N1CCS(=O)(=O)CC1 ?
hgDAF12 agonist: 4; ssDAF12 agonist: -2; hcDAF12 agonist: 2; DAX1 inh-1: 1; Rev-erbA mod: -3

What do the screens show for `CC1(C)O[C@@H]2CC3C4C[C@H](F)C5=CC(=O)CC[C@]5(C)C4[C@@H](O)C[C@]3(C)[C@]2(C(=O)CO)O1` (stereo partly specified)?
Rev-erbA mod: -4

Results for Cc1sc2nc[nH]c(=S)c2c1-c1ccccc1 ?
hgDAF12 agonist: -3; ssDAF12 agonist: -2; hcDAF12 agonist: 0; DAX1 inh-1: 0; DAX1 inh-2: 1; Rev-erbA mod: 8

How did O=c1[nH]c(N/N=C\c2ccc(F)cc2)nc2ccccc12 do in these assays?
hgDAF12 agonist: 15*; ssDAF12 agonist: 1.6*; hcDAF12 agonist: 8.4*; DAX1 inh-1: 4; DAX1 inh-2: 3; Rev-erbA mod: 2; LXRb hcDAF ctr: 1; hcDAF12 ag: 5; hgDAF12 ag: 18*; LXRb DAF12 ctr: 1

What do the screens show for `COc1ccccc1CC(=O)Nc1ccccc1O`?
hgDAF12 agonist: 3; ssDAF12 agonist: -1; hcDAF12 agonist: 0; DAX1 inh-1: 0; DAX1 inh-2: 1; Rev-erbA mod: 1

What do the screens show for `Cn1c(NCCc2ccncc2)nc2cc(-c3ccsc3)sc2c1=O`?
hgDAF12 agonist: 1; ssDAF12 agonist: -1; hcDAF12 agonist: -4; DAX1 inh-1: -1; Rev-erbA mod: -11

How did Cc1cc(NC(=O)c2cc3cccc([N+](=O)[O-])c3[nH]2)ccc1F do in these assays?
hgDAF12 agonist: 14*; ssDAF12 agonist: 0; hcDAF12 agonist: 7.7*; DAX1 inh-1: 2; DAX1 inh-2: 9.7*; Rev-erbA mod: 4; LXRb hcDAF ctr: 1; hcDAF12 ag: 7.1*; hgDAF12 ag: 13*; LXRb DAF12 ctr: 1

Screening data from PubChem.
